Pf growth 48h: inhibits P. falciparum growth in the first generation, 48 h; P. falciparum luciferase growth in erythrocytes, 48 h; Potency, µM (highest dose often 28.7 µM), for inactives: top-dose activity change, negative = inhibition, hits mostly inhibitors; 5.9% of 310,000 active; active = well fitted inhibition curve with a large enough effect; inconclusive = small, poorly fitted or top-dose-only effect, or another doubt; inactive = no such curve, though single readings can be large or run the other way; note: potency is the fitted concentration of half-maximal effect; % is set by controls: 0 for no effect and ±100 for the full control effect
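Luminescence readout; reporter = integrated firefly luciferase in P. falciparum. RBC culture at 2% hematocrit, 0.1% parasitemia final, 37 C/5% CO2; decreased signal taken as growth inhibition.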
SARS PLP yeast: inhibitors of SARS-CoV papain-like protease in yeast. S. cerevisiae expressing SARS-CoV PLpro, growth rescue. Potency, µM (doses to about 32.9 µM), for the others: at the highest dose activity, positive = growth rescue, usual class: activators. AID 485353. 0.19% of 330,000 active; note: potency is the fitted concentration of half-maximal effect; 0% is about no effect; nearly all actives have a fitted effect of over 55% in size
Cycloheximide cs: counter-screen for Shiga toxin inhibitors: cycloheximide protein synthesis inhibition; cell reporter, cycloheximide protein synthesis inhibition counterscreen; max response, %; 12% of 300,000 active; AID 2314; in the data active = max response mostly above about 13%, no sharp cut-off; inactive = mostly below about 14%; note: read at 38.3 µM for the half of the compounds with a filed dose; 0% is about no effect
Shiga toxin inh: blocks Shiga toxin action in Vero cells; AID 2315; inhibition, % at 38.7 µM; 9.2% of 290,000 active; Vero cells, Shiga toxin protein synthesis inhibition reporter; in the data active = inhibition mostly above about 28%, no sharp cut-off; inactive = mostly below about 43%; note: 0% is about no effect
NS1 function inh: influenza NS1 inhibition | Potency, µM (highest dose often 46.1 µM), for the others: top-dose activity, positive = more growth | 0.4% of 270,000 active; note: potency is the fitted concentration of half-maximal effect; actives are rising curves; nearly all actives have a fitted effect of over 50% in size
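Growth recovery, yeast-based: influenza A NS1 expressed in S. cerevisiae causes slow growth, and suppressors are detected by OD600. The parent strain without NS1 is used as positive control.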
Pf growth 96h: P. falciparum growth inhibition at 96 hours. 6.9% of 320,000 active. P. falciparum luciferase reporter growth, 96 h. AID 504834. Potency, µM (top dose mostly 28.7 µM), without a hit: top-dose activity change, negative = inhibition, usual class: inhibitors; active = well fitted inhibition curve with a large enough effect; inconclusive = small, poorly fitted or top-dose-only effect, or another doubt; inactive = no such curve, though single readings can be large or run the other way; note: potency is the fitted concentration of half-maximal effect; % is set by controls: 0 for no effect and ±100 for the full control effect
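Compounds incubated with erythrocytes infected by luciferase-expressing P. falciparum (2% hematocrit, 0.05% parasitemia final) for 96 hours, 37 C in 5% CO2. Growth inhibition scored as decreased luciferase luminescence.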
NS1 inh valid: validation of influenza NS1 protein function inhibitors; 1,400 tested, under 10 active; influenza NS1 function cell assay, 15-point titration; activity change, negative = inhibition, % at 32.9 µM; shares compounds with NS1 function inh; note: 0% is about no effect
PR8 titer: reduces influenza A/PR/8/34 replication in MDCK cells | MDCK infected influenza A/PR/8/34, virus titer TCID50; active compounds read low | 30% of 95 active | shares compounds with NS1 function inh | AID 504647 | virus titer (log TCID50), log10 TCID50 at 5 µM; call rule not given here
Numbers without * were called inactive; ? = inconclusive; nt = no result given; [ ] = dose if it differs, or a comment. Compounds with a hit are over-represented: about 21% of the library has one in this group of screens. Unless noted, calls come from the whole dose curve.

SMILES	Pf growth 48h	SARS PLP yeast	Cycloheximide cs	Shiga toxin inh	NS1 function inh	Pf growth 96h	NS1 inh valid	others
COc1ccccc1-n1c(SCC(=O)NC(C)(C)C)nc(O)cc1=O	2.3µM*	5%	8	27	8.9µM*	35%	36	PR8 titer=7.7
COc1ccc(-c2ccc([C@H]3[C@H]4C=CC[C@@H](C)[C@@H]4C(=O)N3Cc3ccccc3)c(F)c2)cc1C	10µM*	-4%	-4	-7	?	?	-6
O=C(CN1CC[n+]2c(-c3cccs3)csc21)c1ccc(Br)cc1	13µM*	-11%	-6	-8	4.5µM*	49%	27
COc1ccc(C2CC(=O)C=C(NNS(=O)(=O)c3ccc(C)cc3)C2)cc1 (stereo not drawn)	12%	5%	3	-16	4µM*	56%	15
CN(C)c1oc(-c2ccc(OCc3ccc(Cl)cc3)cc2)nc1C#N	11%	-1%	9	-13	10µM*	?	-3
O=C(NCc1ccc(Cl)cc1Cl)c1ccccn1	-5%	-15%	8	6	-24%	-24%	nt
N#CCC(=O)N/N=C/c1ccc(N2N=C(c3ccccc3)CC2c2ccccc2)cc1 (stereo not drawn)	?	0%	10*	2	1.1µM*	?	-33
C=CCNc1nnc(Cl)c2ccccc12	0%	-9%	-3	-9	-2%	11%	nt
CCCC(c1nnnn1CCC(C)C)N1CCC(C(N)=O)CC1 (stereo not drawn)	12µM*	2%	-7	27	1.1µM*	9.3µM*	0
COc1ccc(/C(C)=N/NC(=S)Nc2cc(C)ccc2C)cc1	0%	-3%	-3	-9	-2%	?	nt
CC1Cc2ccccc2N1C(=O)CSc1nnc(-c2ccccc2)c(-c2ccccc2)n1 (stereo not drawn)	0%	0%	-2	-3	?	-7%	-1
Nc1cc(N)nc(SCC(=O)Nc2ccc3c(c2)OCCCO3)n1	42%	3%	23*	41	1.8µM*	nt	8
COc1ccc(/C=N/NC(=O)c2cc(-c3ccc(C)cc3C)nc3ccccc23)cc1COC(C)=O	-8%	1%	13	-8	10µM*	-7%	6
CCC1(c2ccccc2)NC(=O)NC1=O (stereo not drawn)	nt	nt	10	-8	nt	nt	nt
Cc1c(OCC(=O)NC2CCN(Cc3ccccc3)CC2)ccc2c3c(c(=O)oc12)CCC3	?	-2%	-10	-7	-11%	?	nt
Cc1ccc(CNC(=O)C2CC(=O)N(C3CCCC3)C2)cc1 (stereo not drawn)	-2%	-3%	nt	nt	nt	32%	nt
CCN(CC)S(=O)(=O)c1ccc(-c2nnc(SCC(=O)Nc3nc(C)cs3)o2)cc1	nt	4%	-2	-26	-10%	-54%	nt
COc1cc([N+](=O)[O-])ccc1NC(=O)C[n+]1cccc(C(C)=O)c1	8%	0%	9	10	nt	33%[5.75 µM]	nt
COc1ccc(NC(=O)c2cc(-c3ccc(C)cc3O)n[nH]2)c(OC)c1	10%[0.00184 µM]	-1%	-4	-2	1%	?	nt
CCN(C(=O)COC(=O)C1CCN(S(=O)(=O)c2cccs2)CC1)c1ccccc1	-12%	0%	-3	-10	nt	43%	nt
Cc1ccc(-c2noc(CCC(=O)N3CCN(c4cc(C)ccc4C)CC3)n2)cc1	nt	-16%	nt	nt	nt	nt	nt
O=C1CC(O)(C(F)F)Oc2ccc3ccccc3c21 (stereo not drawn)	27%	-7%	9	11	-64%	19%	nt
COc1ccc(-c2nc(=S)c3c([nH]2)Oc2ccc(C)cc2C3)cc1O	-1%	13%	-4	7	10µM*	?	-6
C=CCN1CC[C@]23c4c5ccc(O)c4OC2C(=O)CC[C@@]3(O)C1C5 (stereo partly drawn)	-8%	-2%	-3	1	13µM*	83%	-17
Cc1cc(OCc2ccc(C(=O)NN=C3CCCC3)cc2)ccc1Cl	3%	-54%	57*	85*	14µM*	0%	?
SMILES	Pf growth 48h	SARS PLP yeast	Cycloheximide cs	Shiga toxin inh	NS1 function inh	Pf growth 96h	NS1 inh valid	others
O=C(N/N=C/C=C/c1ccccc1[N+](=O)[O-])c1cc(-c2ccccc2)n[nH]1	?	?	1	22	2.2µM*	?	10
C=CCNC(=O)COC(=O)c1c2c(nc3ccccc13)CCC2	?	-3%	6	-3	12%	?	nt
Cc1nc([N+](=O)[O-])cn1CC(O)c1ccc(F)cc1 (stereo not drawn)	4%	-2%	1	-10	3%	6%	nt
O=C(c1ccccc1)c1ccc2nc[nH]c2c1	34%	4%	10	27	2%	nt	nt
Clc1ccc(CNc2ccccc2NCc2ccc(Cl)nc2)cn1	?	-2%	15	-7	-2%	38%	nt
COc1ccc(NC(=O)N(C)C[C@H]2Oc3ccc(NC(=O)c4ccncc4)cc3C(=O)N([C@H](C)CO)C[C@@H]2C)cc1	nt	2%	nt	nt	nt	nt	nt
Cn1ncc(N)c1C(=O)Nc1cccc(C(F)(F)F)c1	17%	0%	3	14	1%	?	nt
O=C(N=C1SCC(=O)N1c1ccccc1Cl)c1ccco1	154%	-5%	30*	104*	11µM*	213%	26
O=C(NCc1ccc(-n2cccc2)cc1)c1cccc(F)c1	3%	2%	4	20	nt	4%	nt
CN1CCC(N(C)C(=O)c2ccc(Cl)c(S(=O)(=O)N3CCCCC3)c2)CC1	-18%	3%	nt	nt	nt	?	nt
CN1CCN(Cc2nc3c(c(=O)n(C)c(=O)n3C)n2Cc2ccccc2Cl)CC1	nt	nt	nt	nt	-16%	nt	nt
Cc1ccc(S(=O)(=O)N2CCC(C(=O)Nc3ccccc3N3CCCCC3)CC2)cc1	7.4µM*	2%	5	-27	5µM*	13%	4
CC(C)(C)OC(=O)CNC(=O)c1[nH]cnc1C(=O)NC(c1ccccc1)c1ccccc1	?	2%	-1	13	14µM*	?	-25
COc1cccc(C(=O)NCCNC(=O)c2ccco2)c1	9%	1%	-3	-9	4%	20%	nt
COc1ccccc1NC(=O)CSc1nc(O)cc(=O)n1-c1ccccc1OC	3.3µM*	2%	0	-15	10µM*	nt	39
Cc1c(CNCCc2ccc(Cl)cc2)c(C(=O)O)c(C)n1Cc1ccccc1	-16%	20%	-1	-6	nt	-27%	nt
